According to the supplement of paper PMC12645437, “Orthogonal IMiD-Degron Pairs Induce Selective Protein Degradation in Cells” (ACS Chemical Biology, 2025):
Over roughly 8,300 sequences, “log2 fold change of degron read counts, EGFP-low vs EGFP+ sorted cells (limma voom), compound-induced degradation” has its median near -1.1; the highest 2% begin near 3.2. What follows is part of a selection rich in the highest values, with near analogues and random picks from the rest.

T1: CRBN, Q96SW2
T1 chain: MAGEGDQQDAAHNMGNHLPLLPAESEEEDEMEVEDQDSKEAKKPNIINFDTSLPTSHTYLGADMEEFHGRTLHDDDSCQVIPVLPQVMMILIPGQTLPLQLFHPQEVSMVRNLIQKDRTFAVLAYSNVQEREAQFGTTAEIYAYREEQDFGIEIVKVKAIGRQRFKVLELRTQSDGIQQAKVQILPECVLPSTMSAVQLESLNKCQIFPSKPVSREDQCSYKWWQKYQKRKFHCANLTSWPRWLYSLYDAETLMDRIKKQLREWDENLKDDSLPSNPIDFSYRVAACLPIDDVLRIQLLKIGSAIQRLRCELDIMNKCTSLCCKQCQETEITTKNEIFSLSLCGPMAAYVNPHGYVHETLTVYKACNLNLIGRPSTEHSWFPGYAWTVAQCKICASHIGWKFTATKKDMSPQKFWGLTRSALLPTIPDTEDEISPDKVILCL


Target: T1, CRBN, Q96SW2
Assay: log2 fold change of degron read counts, EGFP-low vs EGFP+ sorted cells (limma voom), compound-induced degradation; higher = more compound-induced degradation of the degron-EGFP fusion; degrons are variants of IKZF1/3 zinc finger 2; compound dose not given here
Conditions: Jurkat, 18 h
[1] = compound: compound 19 (5-tert-butyl-thalidomide)
[2] = compound: compound 22 (5-morpholino-thalidomide)
[3] = compound: compound 33 (diphenyl IMiD analogue)
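Also: pooled lentiviral library of zinc finger degron-EGFP fusions in mCherry-positive Jurkat cells, FACS-sorted after compound exposure, with degron abundance counted by next-generation sequencing.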

| Sequence | log2 fold change of degron read counts [1] | log2 fold change of degron read counts [2] | log2 fold change of degron read counts [3] | log2 fold change of degron read counts (compound: thalidomide) |
| --- | --- | --- | --- | --- |
| FSCDVCGALFTQKGNLLRHIKL [46F_47S_49D_50V_52G_53A_54L_55F_67L_, Q9UKT9] | -1.17 | -1.66 | 0.461 | -2.2 |
| FECEQCGAGFTQKGNLLRHIKL [46F_47E_49E_50Q_52G_53A_54G_55F_67L_, Q9UKT9] | -1.66 | -2.94 | -1.37 | -1.37 |
| FRCSVCGHNFTQKGNLLRHIKL [46F_47R_49S_50V_52G_53H_54N_55F_67L_, Q9UKT9] | -2.2 | -2.6 | -2.8 | -2.89 |
| FICEICGHSFTQKGNLLRHIKL [46F_47I_49E_50I_52G_53H_54S_55F_67L_, Q9UKT9] | -3.27 | -2.78 | -2.2 | -2.17 |
| FCCDICGAEFTQKGNLLRHIKL [46F_47C_49D_50I_52G_53A_54E_55F_67L_, Q9UKT9] | 0.189 | -0.292 | -0.603 | -0.702 |
| FTCNQCGHTFTQKGNLLRHIKL [46F_47T_49N_50Q_52G_53H_54T_55F_67L_, Q9UKT9] | -3.38 | -3.31 | -3.66 | -2.92 |
| FMCDVCGAIFTQKGNLLRHIKL [46F_47M_49D_50V_52G_53A_54I_55F_67L_, Q9UKT9] | -2.28 | -2.09 | 0.171 | -1.7 |
| FNCNICGARFTQKGNLLRHIKL [46F_47N_49N_50I_52G_53A_54R_55F_67L_, Q9UKT9] | 1.28 | 0.255 | -1.05 | -0.266 |
| FWCNICGARFTQKGNLLRHIKL [46F_47W_49N_50I_52G_53A_54R_55F_67L_, Q9UKT9] | 2.19 | 3.34 | 0.85 | 0.523 |
| FLCNICGARFTQKGNLLRHIKL [46F_47L_49N_50I_52G_53A_54R_55F_67L_, Q9UKT9] | -1.1 | -1.89 | -0.701 | 0.842 |
| FTCNICGARFTQKGNLLRHIKL [46F_47T_49N_50I_52G_53A_54R_55F_67L_, Q9UKT9] | 0.313 | 1.57 | 0.916 | 2.41 |
| FQCNICGARFTQKGNLLRHIKL [46F_47Q_49N_50I_52G_53A_54R_55F_67L_, Q9UKT9] | -0.916 | 0.973 | 0.399 | 3.26 |
| FYCNICGARFTQKGNLLRHIKL [46F_47Y_49N_50I_52G_53A_54R_55F_67L_, Q9UKT9] | 1.83 | 2.47 | -0.345 | -0.644 |
| LHCPICGFWCTQKGNLLRHIKL [46L_47H_49P_50I_52G_53F_54W_55C_67L_, Q9UKT9] | 1.34 | 1.54 | 2.54 | 1.59 |
| FQCPICGHNFTQKGNLLRHIKL [46F_47Q_49P_50I_52G_53H_54N_55F_67L_, Q9UKT9] | -2.9 | -1.92 | -1.21 | 0.375 |
| LACPICGFTCTQKGNLLRHIKL [46L_47A_49P_50I_52G_53F_54T_55C_67L_, Q9UKT9] | 3.68 | 3.23 | 2.51 | 2.61 |
| LQCPICGFTCTQKGNLLRHIKL [46L_47Q_49P_50I_52G_53F_54T_55C_67L_, Q9UKT9] | 1.75 | 2.59 | 2.54 | 3.66 |
| LTCPICGFTCTQKGNLLRHIKL [46L_47T_49P_50I_52G_53F_54T_55C_67L_, Q9UKT9] | 1.57 | 3.31 | 2.65 | 3.44 |
| LMCPICGFTCTQKGNLLRHIKL [46L_47M_49P_50I_52G_53F_54T_55C_67L_, Q9UKT9] | -0.0285 | 1.97 | 2.76 | 2.79 |
| LLCPICGFTCTQKGNLLRHIKL [46L_47L_49P_50I_52G_53F_54T_55C_67L_, Q9UKT9] | 0.147 | 0.286 | 1.38 | 2.64 |
| LHCPICGFTCTQKGNLLRHIKL [46L_47H_49P_50I_52G_53F_54T_55C_67L_, Q9UKT9] | 2.75 | 2.97 | 2.8 | 2.34 |
| LVCPICGFTCTQKGNLLRHIKL [46L_47V_49P_50I_52G_53F_54T_55C_67L_, Q9UKT9] | 1.27 | 2.61 | 2.22 | 3.21 |
| LICPICGFTCTQKGNLLRHIKL [46L_47I_49P_50I_52G_53F_54T_55C_67L_, Q9UKT9] | 0.369 | 2.36 | 2.13 | 2.81 |
| LKCPICGFTCTQKGNLLRHIKL [46L_47K_49P_50I_52G_53F_54T_55C_67L_, Q9UKT9] | -0.865 | -1.65 | -1.59 | 0.662 |
| LSCPICGFTCTQKGNLLRHIKL [46L_47S_49P_50I_52G_53F_54T_55C_67L_, Q9UKT9] | 3.13 | 2.83 | 2.48 | 2.59 |
| LRCPICGFTCTQKGNLLRHIKL [46L_47R_49P_50I_52G_53F_54T_55C_67L_, Q9UKT9] | 0.326 | 0.593 | 1.93 | 2.23 |
| LFCPICGFTCTQKGNLLRHIKL [46L_47F_49P_50I_52G_53F_54T_55C_67L_, Q9UKT9] | 3.39 | 3.54 | 2.49 | 2.69 |
